The results in this text go back to the supplement of paper PMC6089552.

The subject of the experiment is A673/TR/shEF. Briefly: cell viability (LOESS-normalised, relative to median of negative controls) (log2 ratio); higher = more viable cells (less compound effect), active = hit call of the paper (over 3 MAD below the median). The settings on record: treatment time: 72 h. In a few lines: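 Viability of A673/TR/shEF Ewing sarcoma cells was determined by CellTiter-Glo luminescence. The cells, at 1,500 per well in 384-well plates, were grown with or without doxycycline from 24 h before compound addition to switch on EWS-FLI1 shRNA knockdown, then exposed for three days to library compounds at two or more concentrations or to DMSO controls. Signals were LOESS-corrected plate by plate, normalised to the negative-control median and log2-transformed.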

[1] abbreviates: 0.25 µM, library screen: screen1, EWS-FLI1 expression: high (no doxycycline).
Setting [2] is: 0.25 µM, library screen: screen1, EWS-FLI1 expression: low (doxycycline-induced shRNA knockdown).
[3] abbreviates: 2.5 µM, library screen: screen1, EWS-FLI1 expression: high (no doxycycline).
Where [4] appears, read: 2.5 µM, library screen: screen1, EWS-FLI1 expression: low (doxycycline-induced shRNA knockdown).
Where [5] appears, read: 0.25 µM, library screen: screen2, EWS-FLI1 expression: high (no doxycycline).
Where [6] appears, read: 0.25 µM, library screen: screen2, EWS-FLI1 expression: low (doxycycline-induced shRNA knockdown).
Where [7] appears, read: 2.5 µM, library screen: screen2, EWS-FLI1 expression: high (no doxycycline).
Where [8] appears, read: 2.5 µM, library screen: screen2, EWS-FLI1 expression: low (doxycycline-induced shRNA knockdown).
[9] abbreviates: 0.025 µM, library screen: screen2, EWS-FLI1 expression: high (no doxycycline).
Setting [10] is: 0.025 µM, library screen: screen2, EWS-FLI1 expression: low (doxycycline-induced shRNA knockdown).
Where [11] appears, read: 25 µM, library screen: screen2, EWS-FLI1 expression: high (no doxycycline).
[12] abbreviates: 25 µM, library screen: screen2, EWS-FLI1 expression: low (doxycycline-induced shRNA knockdown).

SMILES strings stand for the structures. About 300 (9.4%) of roughly 3,200 compounds showed activity. The sample as a whole holds a higher share of actives than the screen did. A number with no mark means an inactive call.

For the compound `CC1=C2[C@H]3OC(=O)[C@@H](C)[C@@H]3CC[C@@]2(C)C=CC1=O`, the “cell viability (log2)” value by setting is: under setting [1], 0.0669; under setting [2], -0.0349; under setting [3], 0.0906; under setting [4], 0.0161.

For `CCN(CC)C(=O)N[C@H]1C=C2c3cccc4[nH]cc(c34)C[C@H]2N(C)C1`, the “cell viability (log2)” value is 0.144 under setting [5], 0.146 under setting [6], 0.172 under setting [7] and 0.138 under setting [8].

Turning to `C=C(C)[C@@H]1C2OC(=O)C1[C@]1(O)CC3O[C@]34C(=O)O[C@H]2[C@]14C.CC(C)(O)[C@@H]1C2OC(=O)C1[C@]1(O)C[C@H]3O[C@]34C(=O)O[C@H]2[C@]14C` (stereo partly drawn), the “cell viability (log2)” value under setting [5] was 0.0987, the “cell viability (log2)” value under setting [6] is 0.0228, the “cell viability (log2)” value under setting [7] was 0.079 and the “cell viability (log2)” value under setting [8] was 0.0567.

As for `O=C(O)C1C2CCC(O2)C1C(=O)O` (stereo not drawn), the “cell viability (log2)” value was 0.136 (0.025 µM, library screen: screen1, EWS-FLI1 expression: high (no doxycycline)); 0.0328 (0.025 µM, library screen: screen1, EWS-FLI1 expression: low (doxycycline-induced shRNA knockdown)); 0.0769 under setting [1]; 0.0235 under setting [2]; 0.267 under setting [5]; 0.0812 under setting [6]. In addition, the “cell viability (log2)” value reads like this: under setting [3], -0.431 (active); under setting [4], -2.19 (active); under setting [7], 0.105; under setting [8], -0.0306; (25 µM, library screen: screen1, EWS-FLI1 expression: high (no doxycycline)) -0.369 (active); (25 µM, library screen: screen1, EWS-FLI1 expression: low (doxycycline-induced shRNA knockdown)) -2.13 (active).

`O=C(O)[C@@H]1CCN1`: the “cell viability (log2)” value is 0.101 under setting [5], 0.092 under setting [6], 0.0671 under setting [7] and 0.0609 under setting [8].

As for `COc1ccc(CN2CCN(Cc3cccc(F)c3)CC2)cc1`, the “cell viability (log2)” value is 0.0679 under setting [1], 0.104 under setting [2], 0.124 under setting [3] and 0.0696 under setting [4].

As to `Nc1ncnc2c1ncn2[C@@H]1O[C@@H]2COP(O)(=S)O[C@H]2[C@H]1O` (stereo partly drawn), the “cell viability (log2)” value was 0.205 under setting [5], 0.149 under setting [6], 0.079 under setting [7] and 0.148 under setting [8].

Regarding `CSc1nc(NC(C)C)nc(NC(C)C)n1`, the “cell viability (log2)” value was 0.0904 under setting [1], -0.0688 under setting [2], 0.0234 under setting [3] and 0.0938 under setting [4].

Consider `CNC(=O)O/N=C(\C)SC`, for which the “cell viability (log2)” value is, setting by setting: under setting [1], 0.0466; under setting [2], 0.0661; under setting [3], 0.0904; under setting [4], 0.143.

As to `O=C1C=C2C(=CCOC2O)O1` (stereo not drawn), the “cell viability (log2)” value runs as follows: under setting [1], -0.259 (active); under setting [2], 0.05; under setting [3], -2.95 (active); under setting [4], -0.992 (active).

Turning to `C=CCN1CC[C@@]2(C)c3cc(O)ccc3CC1[C@@H]2C`, the “cell viability (log2)” value reads like this: under setting [5], 0.194; under setting [6], 0.135; under setting [7], 0.028; under setting [8], 0.047.

Take `N#C[C@H](O[C@@H]1O[C@H](CO[C@@H]2O[C@H](CO)[C@@H](O)[C@H](O)[C@H]2O)[C@@H](O)[C@H](O)[C@H]1O)c1ccccc1`: the “cell viability (log2)” value is, setting by setting: under setting [9], 0.166; under setting [10], 0.0523; under setting [1], 0.122; under setting [2], -0.00438; under setting [5], 0.174; under setting [6], 0.00657. The “cell viability (log2)” value by setting is: under setting [3], 0.113; under setting [4], 0.0319; under setting [7], 0.1; under setting [8], 0.0264; under setting [11], 0.202; under setting [12], 0.0554.

On to `CC(=O)[C@H]1CC[C@H]2[C@@H]3CC[C@H]4C[C@H](O)CC[C@]4(C)[C@H]3CC[C@]12C`, for which the “cell viability (log2)” value under setting [5] was 0.267, the “cell viability (log2)” value under setting [6] is 0.093, the “cell viability (log2)” value under setting [7] is 0.266 and the “cell viability (log2)” value under setting [8] is 0.165.

Take `CC(=O)[C@H]1CC[C@H]2[C@@H]3CC[C@H]4C[C@H](O)CC[C@]4(C)[C@H]3C(=O)C[C@]12C`: the “cell viability (log2)” value by setting is: under setting [5], 0.0616; under setting [6], 0.101; under setting [7], -2.77 (active); under setting [8], -0.524 (active).

Take `CC(=O)[C@H]1CC[C@H]2[C@@H]3CC[C@H]4C[C@@H](O)CC[C@]4(C)[C@H]3CC[C@]12C`: the “cell viability (log2)” value under setting [1] was 0.0984, the “cell viability (log2)” value under setting [2] is 0.068, the “cell viability (log2)” value under setting [3] was 0.0674 and the “cell viability (log2)” value under setting [4] was 0.135.

`CNC(=O)Oc1cccc2c1OC(C)(C)C2`: the “cell viability (log2)” value runs as follows: under setting [1], 0.0513; under setting [2], 0.0685; under setting [3], 0.07; under setting [4], 0.106.

As for `ClC1=C(Cl)[C@]2(Cl)[C@@H]3[C@@H]4C[C@@H]([C@H]5O[C@@H]45)[C@@H]3[C@@]1(Cl)C2(Cl)Cl`, the “cell viability (log2)” value is 0.163 under setting [1], 0.0877 under setting [2], 0.115 under setting [3] and 0.192 under setting [4].

For `CC(=O)O[C@H]1CC[C@]2(C=O)C3CC[C@]4(C)[C@@H](C5=CC(=O)OC5)CC[C@]4(O)C3CC[C@]2(O)C1` (stereo partly drawn), the “cell viability (log2)” value is 0.0163 under setting [1], -0.145 under setting [2], -1.12 (active) under setting [3] and -1.15 (active) under setting [4].

Consider `CC(=O)OC1CCC23C(=O)OC45CCC(C6=CC(=O)OC6)C4(C)CCC2C5CCC3(O)C1` (stereo not drawn), for which the “cell viability (log2)” value runs as follows: under setting [1], -0.0349; under setting [2], -0.171; under setting [3], -1.11 (active); under setting [4], -1.12 (active).

With `CC(=O)O[C@H]1CC[C@@]2(C)C(=CCC3C2CC[C@]2(C)C(=O)CCC32)C1` (stereo partly drawn), the “cell viability (log2)” value by setting is: under setting [1], 0.0955; under setting [2], 0.0874; under setting [3], 0.042; under setting [4], 0.106.

`C[C@]12CC[C@H]3[C@@H](CC[C@]4(O)C[C@@H](O)CC[C@]34C=O)[C@@]1(O)CC[C@@H]2C1=CC(=O)OC1`: the “cell viability (log2)” value reads like this: under setting [1], 0.0251; under setting [2], -0.17; under setting [3], -1.21 (active); under setting [4], -1.3 (active).

With `NCCC(O)C(=O)NC1CC(N)C(OC2OC(CN)C(O)C(O)C2N)C(OC2OC(CO)C(O)C2O)C1O` (stereo not drawn), the “cell viability (log2)” value runs as follows: under setting [1], 0.0254; under setting [2], -0.0377; under setting [3], 0.12; under setting [4], -0.0236.

In the case of `CCN1C[C@]2(C)CC[C@H](O)[C@]34C1[C@H](C[C@H]23)[C@@]1(O)C[C@H](OC)[C@H]2C[C@@H]4[C@@H]1[C@H]2O`, the “cell viability (log2)” value by setting is: under setting [5], 0.0509; under setting [6], 0.0197; under setting [7], 0.0295; under setting [8], 0.0503.

On to `COC(=O)COc1ccc(Cl)cc1Cl`, for which the “cell viability (log2)” value under setting [1] was 0.022, the “cell viability (log2)” value under setting [2] was -0.0423, the “cell viability (log2)” value under setting [3] is 0.11 and the “cell viability (log2)” value under setting [4] is 0.0409.

On to `COc1cccc(CN2CCN(Cc3cccc(F)c3)CC2)c1`, for which the “cell viability (log2)” value reads like this: under setting [1], 0.0335; under setting [2], 0.131; under setting [3], 0.0329; under setting [4], 0.0279.

Turning to `C[C@@H]1CC[C@@]2(NC1)O[C@H]1C[C@H]3[C@@H]4CC=C5C[C@@H](O)CC[C@]5(C)[C@H]4CC[C@]3(C)[C@H]1[C@@H]2C`, the “cell viability (log2)” value runs as follows: under setting [9], 0.0804; under setting [10], 0.071; under setting [1], 0.101; under setting [2], 0.14; under setting [5], 0.194; under setting [6], 0.0802. Also, the “cell viability (log2)” value by setting is: under setting [3], 0.13; under setting [4], 0.0856; under setting [7], 0.106; under setting [8], 0.133; under setting [11], 0.0875; under setting [12], 0.0211.
